Reference: article PMC5700166

How the values were obtained:
[1] = biological target: T1, GST-Nv-NF-kB (Ser allele) (Nematostella vectensis, UniProt A7UNT2 2-411); test: protein-binding microarray (PBM); PBM: ~300 nM protein, 6 mM HEPES pH 7.8, 80 mM KCl, 0.5 mM EDTA, 0.5 mM EGTA, 6% glycerol, 35 ng/ul poly-dIdC, 1% milk, 1 h, room temperature; Ap Aiptasia and Nv Nematostella (sea anemones) / Co Capsaspora / Aq Amphimedon (sponge) / Dm Drosophila / Hu human; RHD is the Rel homology domain; high values mean tight binding; conditions: dsDNA, one strand shown
T1 sequence: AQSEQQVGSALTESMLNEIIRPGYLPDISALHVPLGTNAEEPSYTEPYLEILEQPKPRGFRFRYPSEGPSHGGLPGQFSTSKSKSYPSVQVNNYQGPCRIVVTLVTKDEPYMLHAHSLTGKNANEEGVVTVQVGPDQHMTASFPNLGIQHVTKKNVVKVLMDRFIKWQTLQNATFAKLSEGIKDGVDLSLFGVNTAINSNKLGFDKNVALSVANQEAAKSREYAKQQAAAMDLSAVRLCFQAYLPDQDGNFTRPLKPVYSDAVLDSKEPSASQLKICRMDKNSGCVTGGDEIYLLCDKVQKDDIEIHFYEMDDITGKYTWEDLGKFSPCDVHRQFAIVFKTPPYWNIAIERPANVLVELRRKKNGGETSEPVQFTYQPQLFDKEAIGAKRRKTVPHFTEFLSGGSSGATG

GST-Hu-p50 = GST-Hu-p50 (Homo sapiens, UniProt P19838 7-356); test: as above; conditions: dsDNA, one strand shown
Chain of GST-Hu-p50 (P19838 7-356): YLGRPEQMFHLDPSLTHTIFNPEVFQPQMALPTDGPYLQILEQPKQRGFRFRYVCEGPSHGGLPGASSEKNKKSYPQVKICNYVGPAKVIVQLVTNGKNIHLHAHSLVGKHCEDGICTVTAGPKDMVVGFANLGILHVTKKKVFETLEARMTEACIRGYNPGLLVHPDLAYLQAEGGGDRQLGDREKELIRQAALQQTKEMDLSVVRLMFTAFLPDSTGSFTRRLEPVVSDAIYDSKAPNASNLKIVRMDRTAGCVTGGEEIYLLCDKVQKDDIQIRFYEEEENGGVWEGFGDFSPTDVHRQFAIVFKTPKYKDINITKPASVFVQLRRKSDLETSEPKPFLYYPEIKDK

Sequence	binding signal [1] [z-score]	binding signal (GST-Hu-p50) [z-score]
CCGATTAACATCAGGATCTCCCCTGATGTTAATCGGGTCTTGATTCGCTTGACGCTGCTG	5.15	4.48
CCGATTAACATCAAATTCCCGTATGATGTTAATCGGGTCTTGATTCGCTTGACGCTGCTG	4.51	3.02
CCGATTAACATCAGGGATTTTGATGATGTTAATCGGGTCTTGATTCGCTTGACGCTGCTG	2.92	2.85
CCGATTAACATCAAACAATTCCCTGATGTTAATCGGGTCTTGATTCGCTTGACGCTGCTG	5.01	3.72
CCGATTAACATCAAAAATTGCCCTGATGTTAATCGGGTCTTGATTCGCTTGACGCTGCTG	2.01	2.11
CCGATTAACATCAAAGAAATCCCTGATGTTAATCGGGTCTTGATTCGCTTGACGCTGCTG	4.02	3.77
CCGATTAACATCAATTGCCCCCCTGATGTTAATCGGGTCTTGATTCGCTTGACGCTGCTG	3.84	2.9
CCGATTAACATCAAGGAAACCCCTGATGTTAATCGGGTCTTGATTCGCTTGACGCTGCTG	3.81	5.22
CCGATTAACATCAAGAAATTTCCTGATGTTAATCGGGTCTTGATTCGCTTGACGCTGCTG	1.55	1.76
CCGATTAACATCAGGGGGTGTTATGATGTTAATCGGGTCTTGATTCGCTTGACGCTGCTG	4.85	5.17
CCGATTAACATCAGGGGTCCCCATGATGTTAATCGGGTCTTGATTCGCTTGACGCTGCTG	1.95	2.54
CCGATTAACATCACGGAACTCCCTGATGTTAATCGGGTCTTGATTCGCTTGACGCTGCTG	3.15	3.05
